# Assay outcomes: PubChem BioAssay, several laboratories
# This is a sample that favours compounds with a hit; in the whole collection about 3.2% have one here.
# DSG3 Ab inh – inhibitors of pemphigus antibody binding to human desmoglein-3; DSG3-coupled beads, scFv-anti-DSG3-GFP binding, flow cytometry; hits give low values; 310,000 compounds, 0.48% hits; P32926; binding (percent of control), % at 10 µM;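 active = binding more than 3 SD below its plate's average and above zero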;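 note: hits lower antibody fragment binding to DSG3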
# DAGLB inhibitor – blocks human DAGLB lipase activity | HEK293T DAGLB membrane lysate, EnzChek fluorogenic substrate | AID 504411 | Q8NCG7 | 340,000 compounds, 0.059% hits | inhibition, % at 5.17 µM; in the data active = inhibition above about 34%;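 note: 0% = enzyme with vehicle and 100% = wells lacking enzyme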
# Target sequence (Q8NCG7 whole entry, looked up): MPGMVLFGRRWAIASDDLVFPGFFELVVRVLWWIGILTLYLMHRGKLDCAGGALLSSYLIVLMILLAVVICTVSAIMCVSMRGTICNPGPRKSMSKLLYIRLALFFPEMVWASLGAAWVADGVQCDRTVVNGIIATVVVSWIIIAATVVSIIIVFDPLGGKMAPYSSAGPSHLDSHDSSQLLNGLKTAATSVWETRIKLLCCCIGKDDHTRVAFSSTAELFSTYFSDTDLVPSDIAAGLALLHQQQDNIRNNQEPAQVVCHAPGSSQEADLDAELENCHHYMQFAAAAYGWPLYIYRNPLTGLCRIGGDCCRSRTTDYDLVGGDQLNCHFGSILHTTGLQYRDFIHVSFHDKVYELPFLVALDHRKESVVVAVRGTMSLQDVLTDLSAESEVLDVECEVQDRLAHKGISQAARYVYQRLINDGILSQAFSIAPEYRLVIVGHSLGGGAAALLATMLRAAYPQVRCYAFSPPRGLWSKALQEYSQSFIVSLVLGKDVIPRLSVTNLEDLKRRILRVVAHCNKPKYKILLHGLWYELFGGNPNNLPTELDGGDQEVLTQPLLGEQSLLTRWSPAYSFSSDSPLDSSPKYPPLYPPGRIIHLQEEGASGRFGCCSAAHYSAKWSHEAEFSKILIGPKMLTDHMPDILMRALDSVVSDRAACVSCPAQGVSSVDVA
# MsrA act – activates bovine MsrA enzyme; AID 602163; activation, % at 10.6 µM; 360,000 compounds, 0.3% hits; purified bovine MsrA, absorbance read-out; in the data active = activation above about 7.5%;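 note: 0% = vehicle and 100% = reference activator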
# NadD inh – NadD (S. aureus) enzyme inhibition; 360,000 compounds, 0.78% hits; AID 602399; inhibition, % at 20 µM; purified NadD enzyme, colorimetric absorbance read-out; in the data active = inhibition above about 26%
# rCAG binder-1 – r(CAG) repeat RNA binding; TO-PRO-1 dye displacement fluorescence; inhibition, % at 3 µM; 370,000 compounds, 1.3% hits;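 active = inhibition above the plate cutoff, the mean of all test compounds on that plate plus 3 SD, cut at about 35% in these data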;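 note: 0% = DMSO alone and 100% = 100 µM mitoxantrone as full dye displacement; higher means more dye released from RNA so lower well fluorescence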
# MsrA inhibitor – inhibits bovine methionine sulfoxide reductase A. purified bovine MsrA, absorbance read-out. inhibition, % at 15.5 µM. 360,000 compounds, 0.75% hits; in the data active = inhibition above about 4.5%;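 note: 0% = vehicle wells with enzyme and 100% = reference inhibitor wells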
# NadD inh conf – NadD (S. aureus) inhibition, single concentration confirmation; inhibition, % at 20 µM; purified S. aureus NadD, colorimetric enzyme assay; shares compounds with NadD inh; 2,000 compounds, 13% hits; in the data active = inhibition mostly above about 42%, no sharp cut-off; inactive = mostly below about 42%
# rCAG bind conf – r(CAG) RNA repeat binding, confirmation | TO-PRO-1 dye displacement fluorescence | inhibition, % at 3 µM | AID 652065 | shares compounds with rCAG binder-1 | 4,300 compounds, 70% hits;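 active = inhibition above a per-plate cutoff, the mean inhibition of sample wells plus 3 SD, cut at about 35% in these data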;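 note: loss of TO-PRO-1 fluorescence as compound displaces dye from 1x1 AA loop RNA; 0% = DMSO only wells and 100% = 100 µM mitoxantrone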
# DNA CAG counter – counter-screen for rCAG RNA binders: DNA CAG dye complex inhibitors | shares compounds with rCAG binder-1 | d(CAG) DNA oligo TO-PRO-1 dye displacement, fluorescence | 4,300 compounds, 94% hits | inhibition, % at 3 µM | AID 652068;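 active = inhibition above its plate's cutoff, the mean test-well inhibition plus 3 SD, cut at about 4.8% in these data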;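 note: 0% = DNA dye mix with DMSO and 100% = 100 µM mitoxantrone; hits displace the dye from DNA and so lower well fluorescence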
# dCAG dye DR – DNA CAG dye complex inhibition, dose response counter-screen; shares compounds with rCAG binder-1; DNA CAG/GTC duplex TO-PRO-1 dye displacement fluorescence; IC50, µM; 250 compounds, 20% hits; AID 686960; in the data active = IC50 below about 10 µM
# dCAG TOPRO ctr – inhibits DNA CAG/GTC TO-PRO-1 complex, rCAG binder counter-screen | shares compounds with rCAG binder-1 | d(CAG) DNA duplex TO-PRO-1 dye displacement, fluorescence | IC50, µM | 30 compounds, 80% hits
# rCAG binder-2 – r(CAG) repeat RNA binding, TO-PRO-1 displacement; r(CAG) RNA TO-PRO-1 dye displacement, fluorescence; 30 compounds, 100% hits; shares compounds with rCAG binder-1; IC50, µM
# * = called active by the depositor; i = inactive; x = no result shown. Unless noted, the rule behind the calls is not given here.
SMILES,DSG3 Ab inh,DAGLB inhibitor,MsrA act,NadD inh,rCAG binder-1,MsrA inhibitor,NadD inh conf,rCAG bind conf,DNA CAG counter,others
O=C1OC(c2cccs2)=N/C1=C\c1ccc(-c2ccccc2Cl)o1,111.9,7.2,-3.8,39.5*,40.4*,3.9,4.4,37.4*,15.6*,
Cc1cccc(N=C2NC(=O)/C(=C/c3cccn3C)S2)c1,107.2,1.8,-1.7,-9.1,3.6,-0.6,x,x,x,
O=C(O)c1ccccc1NS(=O)(=O)c1ccc(NN=Cc2cccc(Cl)c2)c([N+](=O)[O-])c1,x,17.3,-4.4,31.0*,59.4*,-0.2,11.0,89.6*,67.9*,
COc1ccccc1-n1c(SCC(=O)c2ccc(O)cc2O)nc2cc([N+](=O)[O-])ccc21,105.5,-1.3,-2.4,48.5*,49.4*,3.8,39.4,46.8*,22.3*,
CN(C)/C=C1\Oc2ccc3ccccc3c2C1=O,93.9,0.9,-4.7,2.4,16.6,-0.7,x,x,x,
C[C@@H]1CCN(C2CC2)S(=O)(=O)c2ccc(N3CCC[C@@H]3C)cc2O1,x,x,x,x,0.7,x,x,x,x,
CS(=O)(=O)c1sc2nc(-c3cccs3)cc(-c3ccccc3)c2c1N,93.7,-0.4,-3.6,73.5*,65.0*,1.5,13.6,70.3*,35.9*,
C=CCNc1ccc2c(c1)OC[C@@H](CC(C)C)NS2(=O)=O,x,x,x,x,-0.1,0.3,x,x,x,
Cc1ccccc1-c1cc(C(=O)Nc2sc(C(=O)OC(C)C)c(C)c2C#N)c2ccccc2n1,97.4,7.7,-7.4,73.9*,46.6*,-0.9,27.3,62.1*,28.4*,
COc1cc(NS(=O)(=O)c2ccc(NC(=O)/C(=C/c3ccccc3Cl)NC(=O)c3ccccc3)cc2)nc(OC)n1,93.8,9.0,0.1,33.1*,73.8*,-0.1,48.9*,78.7*,33.7*,dCAG dye DR=9.82*
CCOC(=O)c1ccccc1NC(=O)c1ccc2c(SCC(=O)O)c3c(nc2c1)CCCC3,107.7,7.8,-3.1,30.4*,45.5*,-0.8,61.6*,73.6*,30.1*,dCAG dye DR=7.14*;dCAG TOPRO ctr=5.47*;rCAG binder-2=2.98*
CCn1c2ccccc2c2cc(NC(=O)COC(=O)c3ccc(NC(=O)CC#N)cc3)ccc21,68.6*,7.3,-3.9,63.9*,46.7*,1.4,40.5,34.6*,21.3*,
CC(C)CNc1cccc2c1S(=O)(=O)N(Cc1cn(Cc3ccc(F)cc3)nn1)Cc1ccccc1O2,x,x,x,x,8.3,x,x,x,x,
CCCCC(=O)Nc1nc(C)c(-c2csc(Nc3cc(Cl)ccc3OC)n2)s1,105.4,3.9,-3.8,33.6*,45.0*,0.9,28.5,22.9,13.1*,
C[C@H](CO)N1C[C@H](C)[C@@H](CN(C)C(=O)Nc2ccc3c(c2)OCCO3)OCc2cn(nn2)CCCC1=O,x,x,x,x,0.8,0.4,x,x,x,
COc1ccc(/C=C/S(=O)(=O)NCCc2ccccc2)c(CNC(=O)OC(C)(C)C)c1,x,x,x,x,1.6,x,x,x,x,
CCn1c2ccccc2c2cc(NC(=O)COC(=O)c3cc(S(N)(=O)=O)c(Cl)cc3Cl)ccc21,83.7,2.8,-6.7,40.6*,36.4*,0.6,26.4,32.3,16.9*,
CC1=NN(c2ccccc2)C(=O)/C1=C\C=C1\N(C)c2ccccc2C1(C)C,105.4,20.8,-6.4,-1.9,-7.5,-0.4,x,x,x,
Cc1cc(-c2nnc(SCC(=O)Nc3nc(-c4ccc(Cl)cc4)cs3)o2)no1,100.8,8.6,1.4,26.6*,45.9*,2.4,2.1,15.1,5.8*,
O=C(N/N=C/c1ccc(-c2ccc(Cl)c(C(=O)O)c2)o1)c1cc2c(ccc3ccccc32)o1,95.9,1.7,-9.4,39.1*,52.4*,3.5,51.5*,85.9*,61.4*,
Cc1ccccc1NC(=O)OC1CCC12CCCCC2 (stereo not drawn),x,x,x,x,-0.6,x,x,x,x,
COc1ccc(OC)c(S(=O)(=O)N2CCC(C(=O)NCC3COCCO3)CC2)c1 (stereo not drawn),x,x,x,x,0.5,x,x,x,x,
O=C(c1ccccc1)c1ccc2nc(-c3ccco3)c(-c3ccco3)nc2c1,x,4.3,-3.1,74.5*,42.4*,-0.8,18.9,70.4*,36.4*,
NC(=S)N=Nc1c(O)n(CCCl)c2ccc(Cl)cc12,102.9,5.8,-3.5,-1.9,8.4,1.9,x,x,x,
COc1ccccc1/C=C1/SC(=O)N(CCC(=O)Nc2ccc(S(=O)(=O)Nc3nccs3)cc2)C1=O,100.4,2.2,-6.1,56.3*,78.9*,1.7,33.4,80.1*,45.9*,
SMILES,DSG3 Ab inh,DAGLB inhibitor,MsrA act,NadD inh,rCAG binder-1,MsrA inhibitor,NadD inh conf,rCAG bind conf,DNA CAG counter,others
Cc1ccc(/C=N\NC(=O)CN2CCN(S(=O)(=O)c3ccc(Br)cc3)CC2)s1,x,x,x,x,1.1,x,x,x,x,
COc1cc(Cl)c(C)cc1NC(=O)CSc1sc2c(O)cc(=O)[nH]c2c1C#N,107.4,11.7,-4.0,41.7*,48.6*,1.6,27.4,55.4*,30.3*,
CC(CNC(=O)[C@@H](Cc1ccccc1)NC(=O)CC[C@H]1O[C@@H](n2ccc(=O)[nH]c2=O)[C@H](O)[C@@H]1O)c1ccccc1 (stereo partly drawn),x,x,-3.0,-6.2,-0.4,1.2,x,x,x,
O=C(O)c1cc(N=Nc2c(O)ccc3ccccc23)cc(C(=O)O)c1,100.7,3.0,-3.8,9.9,-1.4,0.8,x,x,x,
O=[N+]([O-])c1cnccc1-n1nnc2ccccc21,x,x,-2.4,1.2,1.0,1.7,x,x,x,
COc1ccc(CSc2nnc(SCc3ccccc3)s2)cc1,x,x,x,x,0.4,x,x,x,x,
O=C(Nc1cccc(S(=O)(=O)NC2=NCCCCC2)c1)c1cc(-c2ccco2)nc2ccccc12,76.0,3.0,-2.9,46.4*,34.8*,2.5,59.3*,23.6,15.7*,
COC(=O)C1CN(Cc2ccccc2)CCS(=O)(=O)N1Cc1cn(Cc2ccc(C)cc2)nn1 (stereo not drawn),x,x,x,x,-1.0,x,x,x,x,
